Measured values published in PubChem BioAssay (NCATS).
Inconclusive results are not listed. Activity calls are given as the source filed them. Calls come from the whole dose curve; as a rule, active = well fitted inhibition curve with a large enough effect; inconclusive = small, poorly fitted or top-dose-only effect; inactive = flat fitted curve, though single readings scatter.

Legend:
Assay in all cases: Cytotoxic Profiling of Annotated Libraries Using Quantitative High-Throughput Screening (AID 1296008); note: nearly all actives have a fitted effect of over 60% in size
Settings in all cases: Five cell lines viability, CellTiter-Glo ATP luminescence, 48-72 h; max response: stronger effect = lower value
HEK293 = tested on: HEK293
Procedure, shortened: (§1)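 Cells exposed to compounds for 48 or 72 hr at 37 degrees Celsius. Viability read as ATP-coupled luminescence with CellTiter-Glo after 10 min at room temperature.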

HaCat = tested on: HaCat
Procedure, shortened: as §1

KB-3-1 = tested on: KB-3-1
Procedure, shortened: as §1

NIH3T3 = tested on: NIH3T3
Procedure, shortened: as §1
% is set by controls: 0 for no effect and ±100 for the full control effect; potency is the fitted concentration of half-maximal effect.

CCC1C(=O)N(C)c2cnc(Nc3ccc(C(=O)NC4CCC(N5CCN(CC6CC6)CC5)CC4)cc3OC)nc2N1C(C)C (stereo unspecified)
active: Potency (HEK293) 0.0058 µM | Potency (HaCat) 0.0366 µM | Potency (KB-3-1) 0.0052 µM | Potency (NIH3T3) 1.64 µM

CC(C)CC(=O)OC1OC=C(CO[C@@H]2O[C@H](CO)[C@@H](O)[C@H](O)[C@H]2O)C2CC(O)C(O)(CO)C12 (stereo partly specified)
inactive: max response (HEK293) -1.23% | max response (HaCat) -4.52% | max response (KB-3-1) 2.5% | max response (NIH3T3) -2.63%

Cc1nc([C@](C)(O)CO)sc1-c1cnc(N)c(O[C@H](C)c2cc(F)ccc2-n2nccn2)c1
active: Potency (HEK293) 13 µM | Potency (HaCat) 14.6 µM | Potency (KB-3-1) 18.4 µM | Potency (NIH3T3) 2.06 µM

C[C@@H]1O[C@@H](O[C@H]2[C@H](OC(=O)[C@]34CCC(C)(C)C[C@H]3C3=CCC5[C@@]6(C)C[C@H](O)[C@H](O[C@@H]7O[C@H](CO)[C@@H](O)[C@H](O)[C@H]7O)[C@@](C)(CO)C6[C@H](O)C[C@@]5(C)[C@]3(C)CC4)OC[C@H](O)[C@@H]2O)[C@H](O)[C@H](O)[C@H]1O[C@@H]1OC[C@@H](O)[C@H](O[C@@H]2OC[C@](O)(CO)[C@H]2O)[C@H]1O (stereo partly specified)
inactive: max response (HEK293) -1.81% | max response (HaCat) -1.17% | max response (KB-3-1) 3.08% | outcome (NIH3T3)

CC1(C)CC[C@]2(C(=O)O[C@@H]3O[C@H](CO)[C@@H](O)[C@H](O)[C@H]3O)CC[C@]3(C)C(=CCC4[C@@]5(C)C[C@@H](O)[C@H](O)C(C)(C)C5CC[C@]43C)C2[C@@H]1O (stereo partly specified)
inactive: max response (HEK293) 0.957% | max response (HaCat) 2.98% | outcome (KB-3-1) | max response (NIH3T3) -3.15%

COc1cc(C(=O)NC2CCN(C)CC2)ccc1Nc1ncc2c(n1)N(C1CCCC1)CC(F)(F)C(=O)N2C
active: Potency (HEK293) 0.0146 µM | Potency (HaCat) 0.116 µM | Potency (KB-3-1) 0.0058 µM | Potency (NIH3T3) 2.06 µM

C=C1C(=O)OC2C1C(O)CC1(C)C(O)CCC(C=O)C21 (stereo unspecified)
inactive: max response (HEK293) -0.284% | max response (HaCat) -11.8% | outcome (KB-3-1) | max response (NIH3T3) -0.523%

COc1c2c(c(C)c3c1C(=O)OC3)O[C@@]1(C)CC(O)C(C(C)(C)O)[C@](C)(CCC(=O)O)[C@H]1C2 (stereo partly specified)
inactive: max response (HEK293) 4.24% | max response (HaCat) 2% | outcome (KB-3-1) | max response (NIH3T3) -2.21%

C#CCN(Cc1cc2c(=O)[nH]c(C)nc2cc1Br)c1ccc(C(=O)NCc2cccnc2)cc1
active: Potency (HEK293) 0.0046 µM | Potency (HaCat) 0.0411 µM | Potency (KB-3-1) 0.0052 µM | Potency (NIH3T3) 0.0092 µM

C=CC(C)(CC/C=C(\C)C(=O)OC)OC1OC(COC(=O)CC(C)(O)CC(=O)O)C(OC2OC(CO)C(O)C(O)C2O)C(O)C1O (stereo unspecified)
inactive: max response (HEK293) -1.61% | max response (HaCat) -0.66% | outcome (KB-3-1) | max response (NIH3T3) 2.15%

C=C(C)C1Cc2cc(C(=O)OC3OC(CO)C(O)C(O)C3O)ccc2O1 (stereo unspecified)
inactive: max response (HEK293) -15% | max response (HaCat) -9.03% | max response (KB-3-1) 0.614% | max response (NIH3T3) -5.26%

C=C1CCC2C(C(C)(C)O)CCC2(C)CC(O)C(=C)CCC1O (stereo unspecified)
inactive: max response (HEK293) 2.07% | max response (HaCat) -2.57% | max response (KB-3-1) 2.13% | max response (NIH3T3) -9.68%

CC(=O)c1cc2c(cc1O)OC(C)(C)C=C2
inactive: max response (HEK293) 0.43% | max response (HaCat) -16.3% | outcome (KB-3-1) | max response (NIH3T3) -4.07%

Cc1c(CN2CCN(C(=O)C(C)O)CC2)sc2c(N3CCOCC3)nc(-c3cnc(N)nc3)nc12 (stereo unspecified)
active: Potency (HEK293) 0.651 µM | Potency (HaCat) 2.31 µM | Potency (KB-3-1) 0.58 µM | Potency (NIH3T3) 1.3 µM

C[C@H]1O[C@@H](O[C@H]2CC[C@@]3(C)C(CC[C@]4(C)C3CC=C3C5CC(C)(C)CC[C@]5(C(=O)O)CC[C@]34C(=O)O)C2(C)C)[C@H](O)[C@@H](O)[C@@H]1O (stereo partly specified)
inactive: max response (HEK293) -5.54% | max response (HaCat) -21.6% | max response (KB-3-1) 4.81% | max response (NIH3T3) 3.7%

CC(CCC1(O)OC2CC3C4CCC5CC(O[C@@H]6O[C@H](CO)[C@@H](O)[C@H](O)[C@H]6O[C@@H]6O[C@@H](C)[C@H](O)[C@@H](O)[C@H]6O)C(O)CC5(C)C4CCC3(C)C2C1C)CO[C@@H]1O[C@H](CO)[C@@H](O)[C@H](O)[C@H]1O (stereo partly specified)
inactive: max response (HEK293) 0.184% | max response (HaCat) -8.4% | max response (KB-3-1) -6.35% | max response (NIH3T3) -21%

CON(C)C(=O)[C@H](O)[C@H](Cc1ccccc1)NC(=O)c1cc2cc(Cl)ccc2[nH]1
inactive: max response (HEK293) -8.5% | max response (HaCat) -24.4% | max response (KB-3-1) 5.78% | max response (NIH3T3) -9.74%

CN1CCN(C2CCC(n3cc(-c4ccc(Oc5ccccc5)cc4)c4c(N)ncnc43)CC2)CC1 (stereo unspecified)
active: Potency (HEK293) 18.4 µM | Potency (HaCat) 1.03 µM | Potency (KB-3-1) 20.6 µM | Potency (NIH3T3) 0.326 µM

CC(=O)OC1C(O)C2C(C)C3=CC(=O)OC3(O)CC2C2(C)CCCC(C)(CO)C12 (stereo unspecified)
inactive: max response (HEK293) -10% | max response (HaCat) 3.69% | outcome (KB-3-1) | max response (NIH3T3) 0.673%

O=C1OCC(c2ccccc2)=C1Cc1ccccc1
inactive: max response (HEK293) 0.652% | max response (HaCat) -5.17% | max response (KB-3-1) -0.0133% | max response (NIH3T3) -8.21%

C[C@@H]1O[C@@H](O[C@H]2[C@H](O)[C@@H](C(=O)O)O[C@@H](O[C@H]3CC[C@@]4(C)C(CC[C@]5(C)C4CC=C4C6CC(C)(C)CC[C@]6(C(=O)O)CC[C@]45C)C3(C)C)[C@@H]2O[C@@H]2OC[C@@H](O)[C@H](O)[C@H]2O)[C@H](O)[C@H](O)[C@H]1O (stereo partly specified)
inactive: max response (HEK293) -0.663% | max response (HaCat) -12.7% | max response (KB-3-1) 9.7% | max response (NIH3T3) 0.526%

CC(c1ncncc1F)C(O)(Cn1cncn1)c1ccc(F)cc1F (stereo unspecified)
inactive: max response (HEK293) -0.4% | max response (HaCat) -2.25% | max response (KB-3-1) 0.345% | max response (NIH3T3) -5.84%

CC(C)=CCC/C(C)=C/CCC1(C)Oc2c(c(O)cc3c2CN(C(CCC(=O)O)C(=O)O)C3=O)CC1O (stereo unspecified)
inactive: max response (HEK293) -4.48% | max response (HaCat) -10.3% | outcome (KB-3-1) | max response (NIH3T3) -11%

CC(/C=C/C1=CC2=CC(=O)C(C)(O)C(O)C2=CO1)=C\C(C)CCO (stereo unspecified)
inactive: max response (HEK293) -3.02% | max response (HaCat) -24.3% | max response (KB-3-1) 4.06% | max response (NIH3T3) 0.418%

Cc1ccc(Cc2c(C)nc3nc(SCC(=O)NCCN4CCNCC4)nn3c2C)cc1
inactive: max response (HEK293) 2.24% | max response (HaCat) -12.4% | outcome (KB-3-1) | max response (NIH3T3) -3.32%

COc1ccc(C(=O)n2c(C)c(Cc3cccc(O[C@@H](C)C(=O)O)c3)c3cc(OC(F)(F)F)ccc32)cc1
inactive: max response (HEK293) -1.86% | max response (HaCat) -6.22% | max response (KB-3-1) 0.537% | max response (NIH3T3) 2.93%

COC(=O)c1ccc(OC(CO)C(O)c2ccc(O)c(OC)c2)c(OC)c1 (stereo unspecified)
inactive: max response (HEK293) 1.51% | max response (HaCat) 1.74% | max response (KB-3-1) -5.47% | max response (NIH3T3) -1.03%

C=CC1(C)CC(OC(=O)/C(C)=C\COC(C)=O)C(C(=C)C(=O)O)C(O)C1C(=C)CO (stereo unspecified)
inactive: max response (HEK293) -0.348% | max response (HaCat) 3.73% | max response (KB-3-1) 8.05% | max response (NIH3T3) -3.05%

CC1CCC2C(C(=O)O)=COC(O[C@@H]3O[C@H](CO)[C@@H](O)[C@H](O)[C@H]3O)C12 (stereo partly specified)
inactive: max response (HEK293) -3.47% | max response (HaCat) -2.91% | max response (KB-3-1) -9.1% | max response (NIH3T3) -1.59%

C[C@@H]1O[C@@H](O[C@H]2[C@@H](OC(=O)[C@]34CCC(C)(C)CC3C3=CCC5[C@@]6(C)C[C@H](O)[C@H](O[C@@H]7O[C@H](C(=O)O)[C@@H](O)[C@H](O)[C@H]7O)[C@@](C)(C(=O)O)C6CC[C@@]5(C)[C@]3(C)CC4)OC[C@H](O)[C@@H]2O)[C@H](O)[C@H](O)[C@H]1O[C@@H]1OC[C@@H](O)[C@H](O)[C@H]1O (stereo partly specified)
inactive: max response (HEK293) -1.89% | max response (HaCat) -1.2% | outcome (KB-3-1) | max response (NIH3T3) -0.698%

COc1c2c(c(C)c3c1C(=O)OC3)OC1(C)CC(O)C(C(C)(C)O)C(C)(CCC(=O)O)C1C2 (stereo unspecified)
inactive: max response (HEK293) -5.2% | max response (HaCat) -1.29% | outcome (KB-3-1) | max response (NIH3T3) 0.542%

CC1=C(CCC(C)O[C@@H]2O[C@H](CO)[C@@H](O)[C@H](O)[C@H]2O)C(C)(C)CCC1=O (stereo partly specified)
inactive: max response (HEK293) 4.11% | max response (HaCat) -0.525% | max response (KB-3-1) 8.72% | max response (NIH3T3) -15.3%

C[C@@H]1CC[C@]2(C(=O)O)CC[C@]3(C)C(=CCC4[C@@]5(C)C[C@@H](O)[C@H](O)[C@@](C)(CO)C5CC[C@]43C)C2[C@]1(C)O (stereo partly specified)
inactive: max response (HEK293) -12.2% | max response (HaCat) 4.14% | max response (KB-3-1) 2.17% | max response (NIH3T3) -6.81%

COc1ccccc1Oc1ccc(N(Cc2cccnc2)S(=O)(=O)CC(F)(F)F)cc1
inactive: max response (HEK293) 4.88% | max response (HaCat) 0.0707% | max response (KB-3-1) -5.75% | max response (NIH3T3) -1.58%

CC1=CC(=O)C2C(C)(C)CCC[C@]2(C)[C@H]1CO (stereo partly specified)
inactive: max response (HEK293) 1.55% | max response (HaCat) -11.3% | max response (KB-3-1) 2.57% | max response (NIH3T3) 2%

O=C1N=C(N2CCOCC2)CN1c1ccc(Cl)cc1
inactive: max response (HEK293) -16.9% | max response (HaCat) -30.2% | max response (KB-3-1) 2.82% | max response (NIH3T3) -0.0852%

COC(C(=O)N1Cc2[nH]nc(NC(=O)c3ccc(N4CCN(C)CC4)cc3)c2C1)c1ccccc1 (stereo unspecified)
active: Potency (HEK293) 1.64 µM | Potency (HaCat) 5.8 µM | Potency (KB-3-1) 8.2 µM | Potency (NIH3T3) 4.11 µM

C/C=C/c1cc(OC)c2c(c1)[C@@H](C)[C@@H](c1ccc(O)c(OC)c1)O2
inactive: max response (HEK293) -109% | max response (HaCat) -83.1% | max response (KB-3-1) -24.2% | max response (NIH3T3) -61.9%

N[C@H]1Cc2ccccc2N(O)C1=O
active: Potency (HEK293) 25.9 µM
inactive: max response (HaCat) -0.256% | max response (KB-3-1) -13.7% | max response (NIH3T3) -9.2%
